KAT2A inh – blocks human GCN5L2 histone acetyltransferase; Q92830; GCN5L2 HAT assay, ThioGlo1 CoA-SH fluorescence; Potency, µM (titrated, usually from 58.9 µM), inactives show at the top dose activity change, negative = inhibition, hits mostly inhibitors; hit rate 0.21% among 390,000; AID 504327; further: potency means the concentration at half of the fitted maximal effect; on the % scale 0 is the no-effect control and ±100 the full control effect
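Enzyme at 20nM final was mixed with library compounds for 15 min at room temperature. Peptide H3(1-25) at 75uM, acetyl-CoA at 70uM and ThioGlo1 at 50uM were then added. Plates were read immediately and after 20 min (Ex340nm/Em540nm).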
JMJD2A Tudor inh – blocks the human JMJD2A Tudor domain | AlphaScreen JMJD2A-Tudor / H3K4me3 peptide binding | Potency, µM (highest dose often 114 µM), inactives show at the highest dose activity change, negative = inhibition, most hits filed as inhibitors | hit rate 4.4% among 390,000 | O75164; further: potency means the concentration at half of the fitted maximal effect; on the % scale 0 is the no-effect control and ±100 the full control effect; nearly all actives have a fitted effect of over 50% in size
PI5P4K alpha inh – inhibitors of human PI5P4K alpha. hit rate 1.2% among 330,000. PI5P4Kalpha enzyme, ADP-Glo luminescence, 60 min; hits give low values. max response, %; active means max response of -50% or lower; inconclusive means between -30% and -50%; inactive means -30% or higher; further: value at the top dose of about 77 µM; on the % scale 0 is the no-effect control and ±100 the full control effect
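ADP-Glo luminescence end-point after a 60 min room-temperature kinase reaction. PI5P4Kalpha and substrate in HEPES pH 7.4 buffer with EGTA, 0.1% CHAPS and 5% DMSO; ATP at 5 microM final.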
PLK1 PBD block – blocks phosphopeptide binding to human PLK1 polo-box domain; P53350; Plk1 PBD binding of FITC phosphopeptide, fluorescence polarization; Potency, µM, for the others: max response, negative = inhibition, actives largely listed as inhibitors; hit rate 2.8% among 360,000; further: potency means the concentration at half of the fitted maximal effect; series mostly up to about 57 µM; on the % scale 0 is the no-effect control and ±100 the full control effect; nearly all actives have a fitted effect of over 65% in size
HP1b chromo inh – HP1-beta chromodomain-methylated histone interaction inhibition | AlphaScreen HP1-beta / biotin-H3K9me3 peptide binding | Potency, µM (top dose mostly 114 µM), inactives show at the top dose activity change, negative = inhibition, usual class: inhibitors | hit rate 0.56% among 390,000 | AID 540317; further: potency means the concentration at half of the fitted maximal effect; nearly all actives have a fitted effect of over 70% in size
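Compound inhibition of the preformed complex between 50 nM HP1-beta and 50 nM biotinylated H3K9me3 peptide was read by AlphaScreen. Buffer was PBS pH 7.4 with 0.01% Tween-20. Incubations ran 30 min at room temperature, with 10 ug/mL donor/acceptor beads.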
BAZ2B inh – inhibitors of human BAZ2B bromodomain; hit rate 4.4% among 360,000; Q9UIF8; AlphaScreen BAZ2B-H3K14Ac peptide displacement; AID 504333; Potency, µM (highest dose often 114 µM), without a hit: top-dose activity change, negative = inhibition, hits mostly inhibitors; further: potency means the concentration at half of the fitted maximal effect; on the % scale 0 is the no-effect control and ±100 the full control effect; nearly all actives have a fitted effect of over 60% in size
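Multi-concentration screen (max 110 uM) measuring displacement of acetylated histone H3 peptide from BAZ2B by AlphaScreen, using 50 nM protein, 50 nM peptide and 10 ug/mL streptavidin donor plus Ni-chelate acceptor beads.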
* marks the source's active call; other numbers are inactive results; u = inconclusive; x = no result shown; [ ] = dose if it differs, or a comment. An excerpt weighted towards active compounds, which were near 7% of everything screened. Unless noted, the call rests on the fitted dose curve; in most records, active means well fitted curve in the direction sought with a large enough effect; inconclusive means small, poorly fitted or top-dose-only effect, or another doubt; inactive means no such curve, though single readings can be large; an effect the other way counts as inactive or inconclusive.

SMILES	KAT2A inh	JMJD2A Tudor inh	PI5P4K alpha inh	PLK1 PBD block	HP1b chromo inh	BAZ2B inh
O=C(COC(=O)c1ccccn1)c1cccc(Br)c1	-3%	13µM*	-12	-14%	19%	18µM*
COc1ccc(S(=O)(=O)c2cnc3ccc(Cl)cc3c2N2CCCCC2C)cc1 (centres undefined)	-11%	-3%	x	x	31%	-15%
CC(C)(C)c1ccc(CS(=O)(=O)CC(O)CN2CCCC2=O)cc1 (centres undefined)	-2%	-31%	-1	34µM*	10%	-13%
CC(C)(C)c1ccc(-c2nc(SCC(=O)Nc3ccc(Cl)cc3)[nH]c(=O)c2C#N)cc1	35µM*	-32%	x	x	24%	79µM*
O=C(NCc1ccccc1)c1sc(=S)n2c1[nH]c(=O)c1ccccc12	-4%	u	x	u	-22%	45µM*
O=C(O)c1ccc(S(=O)(=O)c2ccc3c(c2)C(=O)N(NC(=O)c2ccc(O)cc2)C3=O)cc1	-11%	-11%[11.4 µM]	5	-24%	46%	u
Cc1cc(C)n(CCc2nc(-c3ccc(C)o3)cs2)n1	-27%	79µM*	u	u	u	u
CC[C@]12c3[nH]c4cc(CCC(=O)N(C)C)ccc4c3CCN1C(=O)[C@@H](CC(=O)NCCC1=CCCCC1)C[C@@H]2C(=O)N1CCN(C(=O)c2ccco2)CC1	-2%	-35%	-29	u	11%	x
Cc1cccc(NC(=O)CN2C(=O)C3(SCC(=O)N3c3ccccc3)c3ccccc32)c1 (centres undefined)	-11%	-27%	x	x	-2%	1%[57.1 µM]
CCOC(=O)c1ccc(N2CCN(c3cccc(Cl)c3)CC2)c(NC(=O)Nc2ccc(OC)cc2OC)c1	4%	-31%	x	x	14%	-12%
C[C@H]1c2cccc(O)c2C(O)=C2C(=O)[C@]3(O)C(O)=C(C(N)=O)C(=O)[C@@H](N(C)C)[C@@H]3[C@@H](O)[C@@H]21	u	13µM*	-5	-17%	19%	8.9µM*
CC(=C\c1ccccc1)/C=C1/SC(=S)N(CCC(=O)O)C1=O	3%	u	-10	-30%	5%	u
CCOC(=O)N1CCN(C(=O)Cn2nc(-c3ccc(Cl)cc3)ccc2=O)CC1	-11%	-9%	-8	1%	38%	-17%
O=C(Nc1cc(S(=O)(=O)N2CCOCC2)ccc1N1CCOCC1)c1ccc(Cl)nc1	18%	-12%[11.4 µM]	-16	30µM*	-2%	1%
COc1ccc(C(=O)O/N=C(\N)c2ccccn2)cc1	-7%	-5%	-71*	-14%	35%[57 µM]	5%
Cc1nc2c(C)cccn2c1/C(O)=C1\C(=O)C(=O)N(CCN2CCOCC2)C1c1ccncc1 (centres undefined)	u	5.6µM*	-1	-9%	u	79µM*
Cc1ccc(Cc2cnc(N3C(=N)SC(c4ccccc4)C3=O)s2)cc1 (centres undefined)	-5%	u	-73*	-7%	14%	-4%
COc1ccc(C(=O)NCCS(=O)(=O)N2CCCC2)cc1	4%	-13%	7	0%	15%	-3%

From PubChem BioAssay
